TDP1 cell noCPT: qHTS for Inhibitors of human tyrosyl-DNA phosphodiesterase 1 (TDP1): qHTS in cells in absence of CPT | DT40 Tdp1-/- hTDP1 cells, no CPT, ATP luminescence, 48 h | Potency, µM (doses to about 46.2 µM), inactives show at the top dose activity change, negative = growth inhibition, hits mostly inhibitors | 420,000 tested, 15% active | AID 686978, 2013; note: potency is the fitted concentration of half-maximal effect; % is set by controls: 0 for no effect and ±100 for the full control effect; nearly all actives have a fitted effect of over 55% in size
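Chicken DT40 Tdp1-/- cells complemented with human TDP1, screened without camptothecin (DMSO vehicle only), 400 cells/well. Compounds pin-transferred, cells incubated at 37 °C for at least 48 hr. Growth read as ATP-dependent luminescence (CellTiter-Glo, 30 min at RT).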
TDP1 cell CPT: DT40-hTDP1 cell growth loss with CPT; chicken DT40 Tdp1-/-;hTDP1 cells + 20 nM CPT, ATP luminescence, 48 h; 420,000 tested, 12% active; Potency, µM (highest dose often 46.2 µM), for inactives: at the highest dose activity change, negative = growth inhibition, usual class: inhibitors; note: potency is the fitted concentration of half-maximal effect; % is set by controls: 0 for no effect and ±100 for the full control effect; nearly all actives have a fitted effect of over 55% in size
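Cell growth measured by CellTiter-Glo luminescence after a minimum 48 h, 37 C compound exposure with 20 nM CPT in Tdp1-knockout DT40 cells stably expressing hTDP1, seeded 400/well; qHTS titration format.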
SW480 rereplic: induces DNA re-replication in SW480 colon adenocarcinoma cells. AID 624297. SW480 DNA re-replication, Hoechst DNA content imaging, 48 h. 340,000 tested, 1.8% active. Potency, µM (top dose mostly 46.1 µM), for the others: at the highest dose re-replication activation, most hits filed as activators; note: potency is the fitted concentration of half-maximal effect; % of control where 0% means no effect; nearly all actives have a fitted effect of over 55% in size
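Per well, 250 cells were exposed to pinned compound for 48 hr. Nuclear DNA was visualised with Hoechst (40 min, 37 C) and total object intensity recorded by fluorescence scanning.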
Chronic BCR inh: chronic active BCR signaling inhibition; ABC-DLBCL IkBa-CBG/CBR reporter, luminescence ratio, 4 h; Potency, µM (series often up to 46.1 µM), for the others: at the highest dose activity change, negative = inhibition, actives largely listed as inhibitors; 340,000 tested, 0.05% active; AID 493014; active = well fitted inhibition curve with a large enough effect in the signal ratio, with a control signal flat, not every such curve was filed as active; inconclusive = small, poorly fitted or top-dose-only effect, or effect the other way, or a change in a side signal; the % refers to the signal ratio;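 note: potency is the fitted concentration of half-maximal effect; plate controls were basal doxycycline-induced cells for no effect and cells given 10 µM MG132 for full effect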
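Cell line TMD8 (human ABC DLBCL), stably expressing tet-inducible CBG68-IkBa fusion and CBR; IMDM/0.5% FBS; cpd up to 46 uM; dox induction, 4 h, 37C/5% CO2; dual luminescence; green/red ratio; MG132 control.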
MCF10A rereplic: induces DNA re-replication in MCF 10a normal breast cells; Potency, µM (doses to about 46.1 µM), without a hit: at the top dose activity, positive = re-replication, hits mostly activators; MCF 10A DNA re-replication, Hoechst nuclear intensity, 48 h; 350,000 tested, 2.9% active; note: potency is the fitted concentration of half-maximal effect; % of control where 0% means no effect; nearly all actives have a fitted effect of over 50% in size
IL-1B inflam inh: blocks inflammasome-driven IL-1 beta release | AID 743279 | activity change, % at 57.5 µM | THP-1 LPS/ATP IL-1B secretion, AlphaLISA, 16 h; active compounds read low | 360,000 tested, 4.7% active; in the data active = activity change below about -50%; inconclusive = mostly about -30% to -49%; note: % is set by controls: 0 for no effect and ±100 for the full control effect
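THP-1 cells pretreated 1 hr with compounds (up to 57.5 uM final), then stimulated with LPS (250 ng/mL final) plus ATP (1.25 mM final); secreted IL-1B measured by AlphaLISA after 16 hr, decreased signal indicating inhibition.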
Active calls of the source: *; i = inactive; ? = inconclusive; · = not tested or not shown; [ ] = dose if it differs, or a comment. The list is not random: actives were taken first. Their share in the collection is about 19%. Unless noted, calls come from the whole dose curve; as a rule, active = well fitted curve in the direction sought with a large enough effect; inconclusive = small, poorly fitted or top-dose-only effect, or another doubt; inactive = no such curve, though single readings can be large; an effect the other way counts as inactive or inconclusive.

SMILES | TDP1 cell noCPT | TDP1 cell CPT | SW480 rereplic | Chronic BCR inh | MCF10A rereplic | IL-1B inflam inh
Cc1ccccc1C(=O)N1CCC(C(=O)NN2C(=O)NC3(CCC(C)CC3)C2=O)CC1 (centres undefined) | -7% | -14% | -5% | 1% | -11% | 18
COc1cccc(C(=O)Nc2c3c(nn2-c2ccc(C)cc2C)CS(=O)(=O)C3)c1OC | 23µM* | ? | · | -4% | · | ·
CCc1ccccc1NC(=O)CCc1c(C)nc2cc(-c3ccccc3)nn2c1C | 18µM* | ? | · | · | · | ·
Cc1c(C(=O)OC2CCCC2C)[nH]c2c1C(=O)CCC2 (centres undefined) | ? | 21µM* | 0% | 8% | 12% | -10
O=C(C1CCN(S(=O)(=O)c2ccccc2)CC1)N1CCN(c2ccccc2)CC1 | 21µM* | ? | ? | 0% | ? | i
COC(=O)C1=C(C)N(CC2CC2)C(=NCc2cccc(C(F)(F)F)c2)N[C@H]1c1ccccc1 | 12µM* | 10µM* | -4% | 1% | ? | -58*
COc1ccc(N2CCN(S(=O)(=O)c3cc(-c4cc(C)no4)ccc3C(C)C)CC2)cc1 | ? | ? | -2% | 12% | 13% | -1
CC(=O)OCCN1c2ccccc2Sc2cnccc21 | 15µM* | ? | · | · | · | ?
COc1ccc(-n2nc(C)c3c(C(F)(F)F)cc(-c4cccnc4)nc32)cc1 | -23% | -18% | · | · | · | ·
C=CCn1c(=O)c2ccccc2n2c(SCC(=O)Nc3cc(C)on3)nnc12 | ? | ? | -4% | ? | 4% | -26
COc1cc(/C=C/C(=O)Nc2cccc(S(=O)(=O)N3CCOCC3)c2)ccc1OCC#N | ? | ? | 4% | -16% | -2% | -54*
CC(=O)c1cccc(NC(=O)Nc2ccc(C(=O)N3CCCC3)cc2)c1 | ? | ? | -1% | 14% | 2% | 14
O=C(NC1CCCC1)C(c1ccccc1)n1c(Cc2cc(F)cc(F)c2)nc2ccccc21 (centres undefined) | ? | 18µM* | · | · | · | -5
O=C(O)c1ccc(S(=O)(=O)/N=C2\C=C(Nc3ccccc3F)C(=O)c3ccccc32)cc1 | -86% | -97% | 6.5µM* | ? | 1.5µM* | -97*
CCOC(=O)c1c(NC(=O)CN2CCCc3ccccc32)sc(C(C)=O)c1C | 21µM* | ? | 4% | ? | -2% | 13
CC(C)[C@H](NS(=O)(=O)c1ccc(Cl)cc1)C(=O)OCC(=O)NCCN1C(=O)CSC1=O | -15% | -2% | -1% | 1% | 3% | 0
Cc1cccc(N2CCN(C(=O)C3CCCCC3)CC2)c1C | 18µM* | 29µM* | 1% | 7% | 17% | -65*
CS(=O)(=O)N1CCc2cc(-c3csc(NC(=O)C(c4ccccc4)c4ccccc4)n3)ccc21 | ? | 12µM* | -1% | 12% | 16% | 16
COc1cc(/C=N/NC(=O)c2ccncc2)cc(OC)c1OC | 18% | 14% | 0% | 0% | ? | 23
COc1ccc2nc(Cl)c(C=O)c(N3CCOCC3)c2c1 | 15µM* | ? | · | · | · | 5
NC(=O)Cn1c(=O)n(CCCCCC(=O)NCc2ccc3c(c2)OCO3)c(=O)c2sccc21 | -12% | -14% | · | · | · | ·
CC(C)(C)c1ccc(C(=O)Nc2cccc([N+](=O)[O-])c2)cc1 | 18µM* | 16µM* | -79% | ? | ? | -98*
Cc1oc(-c2ccc(Cl)cc2)nc1CN1CCCC(C(=O)NCc2ccco2)C1 (centres undefined) | 23µM* | ? | 7% | 3% | -1% | -51*
S=C(Nc1ccccc1Cl)N(Cc1ccccc1)Cc1cccnc1 | 16µM* | 14% | -7% | -3% | 20% | -25
C=CCNC(=O)CN1CCC(n2c(C)nc3cc(C(F)(F)F)ccc32)CC1 | 0% | -12% | -1% | -4% | 0% | -12
SMILES | TDP1 cell noCPT | TDP1 cell CPT | SW480 rereplic | Chronic BCR inh | MCF10A rereplic | IL-1B inflam inh
COc1cccc(-c2cc(C(=O)Nc3ccc4c(c3)OCCO4)c3ccccc3n2)c1 | · | · | · | 0% | · | ·
O=C(CCCn1c(=O)c2ccccc2n(Cc2ccc(F)cc2Cl)c1=O)NCCc1ccc(Cl)cc1 | 18µM* | ? | · | · | · | ·
CCC1CCCCN1S(=O)(=O)c1ccc2c(c1)CCN2C(=O)C1CCC1 (centres undefined) | ? | ? | 0%[9.22 µM] | ? | 4% | -15
Cc1c(NC(=O)COc2ccc(C(C)C)cc2)c(=O)n(-c2ccccc2)n1C | -3% | -18% | 2% | 7% | ? | 8
COc1ccc(NC(=O)CN2C(=O)NC3(CCCc4ccccc43)C2=O)c(OC)c1 (centres undefined) | ? | -26% | -1% | 2% | -5% | -23
COc1ccc2[nH]c3ccccc3c2c1 | -1% | 6% | 0% | ? | -2% | -14
CC(C)C[C@H]1CN(CCCC[C@H]2CNC(=O)C(=O)N2CCc2ccccc2)C(=O)C(=O)N1CCC1CCCCC1 | -6% | -2% | · | · | · | 0
COc1ccccc1CNC(=O)c1cnn2c(C(F)F)cc(C)nc12 | ? | ? | -2% | 17% | 14% | ?
COc1ccccc1N(CC(=O)N(C)Cc1ccccc1)S(=O)(=O)c1cccs1 | -2% | -6% | -46% | 5% | 15% | 3
O=C(CNC(=S)N(Cc1ccccc1)Cc1cccs1)NCc1ccc(F)cc1 | ? | -30% | -9% | ? | ? | -71*
CCC(C)NCCOCCSc1ccc(Cl)cc1 (centres undefined) | ? | ? | 1% | -22% | 12% | -52*
CC1(C(=O)NS(=O)(=O)c2ccc3ccccc3c2)CCN1C(=O)Cc1ccc(Cl)cc1Cl (centres undefined) | ? | -15% | · | · | · | 6
N#Cc1ccc(C23OCCN2CCn2nc4ccccc4c23)cc1 (centres undefined) | ? | ? | 1% | -11% | 6% | 43
COc1cc(-c2ccc(C(F)(F)F)cn2)cc2c1OCCN(S(=O)(=O)C[C@]13CC[C@H](CC1=O)C3(C)C)C2 | -25% | -8%[9.04 µM] | · | · | · | ·
N=C1C(c2ccccc2)=C(O)CN1c1cccc(S(=O)(=O)N2CCOCC2)c1 | -23% | ? | -6% | 6% | 4% | 11
O=C1c2ccccc2C(=O)C12OC2c1ccc(Cl)cc1Cl (centres undefined) | 9.2µM* | 5.2µM* | ? | ? | 12µM* | -101*
